Results from PubChem BioAssay (EPA / NIEHS).
Active and inactive are the calls of the source. The calls were made as follows: active = hit-call score of the fitted dose curve at least 0.9, where 1 is the maximum; inactive = score below 0.9.

Assays:
[1] = read-out: TIMP metallopeptidase inhibitor 1 (TIMP1), TIMP1 (gene 7076); assay: BSK_hDFCGF_TIMP1: BioMAP Diversity Plus: hDFCGF Assay for TIMP metallopeptidase inhibitor 1 (TIMP1) Biomarker Activity (AID 2283062); settings: primary human foreskin fibroblasts; actives raise or lower the signal
Outline: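 Bidirectional curve fitting against DMSO baseline yielded this endpoint, based on ELISA detection of TIMP-1 in primary human foreskin fibroblasts exposed to compound for 24 h.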

[2] = read-out: Monokine induced gamma interferon (MIG), CXCL9 (gene 4283); assay: BSK_hDFCGF_MIG: BioMAP Diversity Plus: hDFCGF Assay for Monokine induced gamma interferon (MIG) Biomarker Activity (AID 2283063); settings: primary human foreskin fibroblasts; actives raise or lower the signal
Outline: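 Endpoint derived by bidirectional fitting relative to DMSO; MIG quantified via ELISA in primary human foreskin fibroblasts harvested 24 h after dosing.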

[3] = read-out: Matrix Metallopeptidase 1 (MMP1), MMP1 (gene 4312); assay: BSK_hDFCGF_MMP1: BioMAP Diversity Plus: hDFCGF Assay for Matrix Metallopeptidase 1 (MMP1) Biomarker Activity (AID 2283064); settings: primary human foreskin fibroblasts; actives raise or lower the signal
Outline: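 Primary human foreskin fibroblasts in the hDFCGF system were dosed with test chemical, and MMP1 was measured by ELISA 24 h later. Values come from bidirectional curve fitting against the DMSO baseline.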

[4] = read-out: Vascular cell adhesion molecule 1 (VCAM1), VCAM1 (gene 7412); assay: BSK_hDFCGF_VCAM1: BioMAP Diversity Plus: hDFCGF Assay for Vascular cell adhesion molecule 1 (VCAM1) Biomarker Activity (AID 2283065); settings: primary human foreskin fibroblasts; actives raise or lower the signal
Outline: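 Measured after 24 h chemical treatment of primary human skin fibroblasts, VCAM-1 was detected by ELISA and concentration-response analysed in both directions versus DMSO vehicle.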

[5] = read-out: Plasminogen activator inhibitor-1 (PAI1), SERPINE1 (gene 5054); assay: BSK_hDFCGF_PAI1: BioMAP Diversity Plus: hDFCGF Assay for Plasminogen activator inhibitor-1 (PAI1) Biomarker Activity (AID 2283066); settings: primary human foreskin fibroblasts; actives raise or lower the signal
Outline: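 Primary dermal fibroblasts (human foreskin), hDFCGF system; compound 24 h; PAI-1 by ELISA; bidirectional fit vs DMSO control.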

[6] = read-out: Intercellular Adhesion Molecule 1 (ICAM1), ICAM1 (gene 3383); assay: BSK_KF3CT_ICAM1: BioMAP Diversity Plus: KF3CT Assay for Intercellular Adhesion Molecule 1 (ICAM1) Biomarker Activity (AID 2283067); settings: primary human keratinocytes with fibroblasts; actives raise or lower the signal
Outline: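 Bidirectional curve fitting against a DMSO baseline was applied to ICAM-1 ELISA signal from primary human skin co-cultures harvested 24 h after treatment, with SRB staining of parallel wells for overt cytotoxicity.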

[7] = read-out: Interferon-gamma inducible Protein 10 (IP10), CXCL10 (gene 3627); assay: BSK_KF3CT_IP10: BioMAP Diversity Plus: KF3CT Assay for Interferon-gamma inducible Protein 10 (IP10) Biomarker Activity (AID 2283068); settings: primary human keratinocytes with fibroblasts; actives raise or lower the signal
Outline: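 ELISA read-out of IP-10 after 24 h chemical dosing of human skin primary co-culture (keratinocytes, foreskin fibroblasts). Gain or loss of signal relative to DMSO, bidirectional curve fit.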

[8] = BSK_KF3CT_SRB: Viability Assessment in the BioMAP Diversity Plus: KF3CT Assay (AID 2283069); settings: primary human keratinocytes with fibroblasts;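 also: total protein by sulforhodamine B staining as a cytotoxicity measure; read 24 h after compound addition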
Outline: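 Human primary keratinocyte plus foreskin fibroblast co-culture exposed to chemicals for 24 h. Total protein measured by 0.1% sulforhodamine B staining after 10% TCA fixation, read at 560 nm; bidirectional fitting versus DMSO baseline.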

[9] = read-out: Interleukin-1 alpha (IL1a), IL1A (gene 3552); assay: BSK_KF3CT_IL1a: BioMAP Diversity Plus: KF3CT Assay for Interleukin-1 alpha (IL1a) Biomarker Activity (AID 2283070); settings: primary human keratinocytes with fibroblasts; actives raise or lower the signal
Outline: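 Human keratinocyte plus foreskin fibroblast primary co-culture, sampled 24 h after chemical dosing. IL-1a measured by ELISA; responses fitted bidirectionally against DMSO baseline (negative control), so gain or loss of signal both count.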

[10] = read-out: TIMP metallopeptidase inhibitor 2 (TIMP2), TIMP2 (gene 7077); assay: BSK_KF3CT_TIMP2: BioMAP Diversity Plus: KF3CT Assay for TIMP metallopeptidase inhibitor 2 (TIMP2) Biomarker Activity (AID 2283071); settings: primary human keratinocytes with fibroblasts; actives raise or lower the signal
Outline: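 Cells: human keratinocytes co-cultured with foreskin fibroblasts. Treat with chemical, 24 h. Measure TIMP-2 by ELISA; fit curves bidirectionally vs DMSO baseline.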

[11] = read-out: Transforming growth factor beta 1 (TGFb1), TGFB1 (gene 7040); assay: BSK_KF3CT_TGFb1: BioMAP Diversity Plus: KF3CT Assay for Transforming growth factor beta 1 (TGFb1) Biomarker Activity (AID 2283072); settings: primary human keratinocytes with fibroblasts; actives raise or lower the signal
Outline: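 Primary human skin cells (keratinocytes, foreskin fibroblasts) were co-cultured, exposed to test chemical and sampled at 24 h. TGF-b1 levels were measured by ELISA and fitted bidirectionally relative to DMSO.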

[12] = read-out: C-C motif chemokine 2 (Homo sapiens) (UniProt P13500); assay: BSK_KF3CT_MCP1: BioMAP Diversity Plus: KF3CT Assay for Monocyte Chemoattractant Protein 1 (MCP1/CCL2) Biomarker Activity (AID 2283073); settings: primary human keratinocytes with fibroblasts; actives raise or lower the signal
Outline: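 Biomarker MCP-1 is measured by ELISA in primary human keratinocytes co-cultured with foreskin fibroblasts, 24 h after chemical treatment; DMSO serves as the negative control and activity baseline.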

[13] = read-out: Matrix Metallopeptidase 9 (MMP9), MMP9 (gene 4318); assay: BSK_KF3CT_MMP9: BioMAP Diversity Plus: KF3CT Assay for Matrix Metallopeptidase 9 (MMP9) Biomarker Activity (AID 2283074); settings: primary human keratinocytes with fibroblasts; actives raise or lower the signal
Outline: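 Keratinocyte plus foreskin fibroblast human primary skin co-culture was dosed with chemical and MMP-9 was quantified by ELISA 24 h later. Bidirectional curve fitting used DMSO as negative control and activity baseline.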

[14] = read-out: urokinase plasminogen activator (uPA), PLAU (gene 5328); assay: BSK_KF3CT_uPA: BioMAP Diversity Plus: KF3CT Assay for urokinase plasminogen activator (uPA) Biomarker Activity (AID 2283075); settings: primary human keratinocytes with fibroblasts; actives raise or lower the signal
Outline: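 Human keratinocyte plus foreskin fibroblast primary co-culture exposed to chemical for 24 h. uPA levels were quantified by ELISA, and activity was fitted bidirectionally against a DMSO negative-control baseline.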

CD40, CD40 (gene 958) = assay: BSK_LPS_CD40: BioMAP Diversity Plus: LPS Assay for CD40 Biomarker Activity (AID 2283076); settings: primary human HUVEC with PBMC; actives raise or lower the signal
Outline: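 Using a multiplexed primary human co-culture (umbilical vein endothelium plus PBMC), CD40 was read by ELISA 24 h after dosing, with cytotoxicity tracked by sulforhodamine B staining of parallel cultures and activity fitted bidirectionally versus DMSO.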

[15] = read-out: E-selectin (Homo sapiens) (UniProt P16581); assay: BSK_LPS_Eselectin: BioMAP Diversity Plus: LPS Assay for Eselectin Biomarker Activity (AID 2283077); settings: primary human HUVEC with PBMC; actives raise or lower the signal
Outline: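 Dose chemical onto LPS-driven HUVEC/PBMC co-culture; after 24 h, run ELISA for E-selectin; fit up- and down-going responses relative to DMSO control.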

[16] = read-out: Interleukin-8 (IL8), CXCL8 (gene 3576); assay: BSK_LPS_IL8: BioMAP Diversity Plus: LPS Assay for Interleukin-8 (IL8) Biomarker Activity (AID 2283078); settings: primary human HUVEC with PBMC; actives raise or lower the signal
Outline: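 In this LPS system, chemical-treated human umbilical vein endothelium/PBMC co-cultures were harvested at 24 h for IL-8 ELISA.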

[17] = BSK_LPS_SRB: Viability Assessment in the BioMAP Diversity Plus: LPS Assay (AID 2283079); settings: primary human HUVEC with PBMC;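 also: total protein by sulforhodamine B absorbance as a cytotoxicity measure; measured one day after compound addition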
Outline: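 Cytotoxicity endpoint in human endothelial–PBMC co-culture: 24 h exposure, then SRB (0.1%) staining, 560 nm read.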

[18] = read-out: Interleukin-1 alpha (IL1a), IL1A (gene 3552); assay: BSK_LPS_IL1a: BioMAP Diversity Plus: LPS Assay for Interleukin-1 alpha (IL1a) Biomarker Activity (AID 2283080); settings: primary human HUVEC with PBMC; actives raise or lower the signal
Outline: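 Primary human HUVEC and PBMC co-culture stimulated with LPS is dosed and harvested at 24 h. Both increases and decreases in ELISA-measured IL-1a are scored relative to DMSO.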

[19] = read-out: Monocyte Chemoattractant Protein-1 (MCP1), CCL2 (gene 6347); assay: BSK_LPS_MCP1: BioMAP Diversity Plus: LPS Assay for Monocyte Chemoattractant Protein-1 (MCP1) Biomarker Activity (AID 2283081); settings: primary human HUVEC with PBMC; actives raise or lower the signal
Outline: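 Values derive from bidirectional fitting against DMSO of ELISA-measured MCP-1 in a human primary endothelial and mononuclear cell co-culture, 24 h after chemical addition under LPS activation.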

Measured: outcome

Chain of E-selectin (Homo sapiens) (P16581 whole entry, looked up): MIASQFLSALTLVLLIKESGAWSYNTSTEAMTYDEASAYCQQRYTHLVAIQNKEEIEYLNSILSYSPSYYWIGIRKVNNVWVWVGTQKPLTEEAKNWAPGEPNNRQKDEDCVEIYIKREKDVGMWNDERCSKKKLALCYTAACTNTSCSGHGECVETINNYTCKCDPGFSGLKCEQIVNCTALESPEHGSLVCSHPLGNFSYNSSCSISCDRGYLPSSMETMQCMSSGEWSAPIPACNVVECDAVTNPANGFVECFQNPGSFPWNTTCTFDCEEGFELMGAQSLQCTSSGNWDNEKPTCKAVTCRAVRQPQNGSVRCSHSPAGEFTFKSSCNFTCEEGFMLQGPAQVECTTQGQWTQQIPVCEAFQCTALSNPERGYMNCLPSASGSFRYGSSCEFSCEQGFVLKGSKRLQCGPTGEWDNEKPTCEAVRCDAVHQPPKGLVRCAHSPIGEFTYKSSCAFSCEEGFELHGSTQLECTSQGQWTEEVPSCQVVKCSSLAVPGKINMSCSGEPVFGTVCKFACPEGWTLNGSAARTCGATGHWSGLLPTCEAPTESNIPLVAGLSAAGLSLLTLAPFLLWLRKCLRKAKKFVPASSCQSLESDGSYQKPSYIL

Cc1ccc(N=C=O)cc1N=C=O
inactive: [1] | [2] | [3] | [4] | [5] | [6] | [7] | [8] | [9] | [10] | [11] | [12] | [13] | [14] | CD40, CD40 (gene 958) | [15] | [16] | [17] | [18]

CN(C)C(=O)Nc1ccc(Cl)cc1
inactive: [1] | [2] | [3] | [4] | [5] | [6] | [7] | [8] | [9] | [10] | [11] | [12] | [13] | [14] | CD40, CD40 (gene 958) | [15] | [16] | [17] | [18]

CC(C)(C)OOC(C)(C)CCC(C)(C)OOC(C)(C)C
inactive: [1] | [2] | [3] | [4] | [5] | [6] | [7] | [8] | [9] | [10] | [11] | [12] | [13] | [14] | CD40, CD40 (gene 958) | [15] | [16] | [17] | [18] | [19]
